# From PubChem BioAssay AID720542 (National Center for Advancing Translational Sciences (NCATS), 2013)
# Out of some 360,000 compounds screened, about 740 (0.21%) were called active. Another 2% or so got no clear call; they are omitted. The sample holds actives, similar compounds and a random draw of the others, so the mix is not that of the screen. A number with no mark means an inactive call. Calls come from the whole dose curve; as a rule, active = well fitted inhibition curve with a large enough effect; inconclusive = small, poorly fitted or top-dose-only effect; inactive = no such curve, though single readings can be large or run the other way.
# Tested on: Plasmodium falciparum AMA1 (3D7) - RON2 peptide interaction
# Experiment: qHTS for Inhibitors of AMA1-RON; Towards Development of Antimalarial Drug Lead: Primary Screen; note: nearly all actives have a fitted effect of over 45% in size;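 for activity change, negative = inhibition: 0% = vehicle wells and -100% = peptide control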
# Conditions: AlphaScreen AMA1-biotinylated RON2 peptide binding; series mostly up to 58.2 µM; activity change, negative = inhibition: at the top concentration
# Description: Plasmodium, the causative agent of malaria, is one of the world's deadliest parasitic diseases. Currently there is no vaccine available and there is widespread resistance to common anti-malarial drugs. This warrants novel, alternative approaches for developing improved therapy. During infection, one such essential interaction is between two parasite proteins, the apical membrane antigen1 (AMA1) that is translocated onto the merozoite surface and the rhoptry neck protein 2 (RON2), which is transferred to the red blood cells (RBC) membrane during invasion (Besteiro et.al., 2009). Recently, the Miller lab has shown that the interaction between AMA1 and RON2 is essential for junction formation of the parasite with the host cell (Srinivasan et.al., 2011). The binding of the RON2 peptide to the hydrophobic pocket in AMA triggers the formation of the moving junction which provides a firm anchor for the parasite to pull itself into the RBC using its actin-myosin motor; an irreversible step that commits the parasite for invasion. Only one AMA1 and RON2 genes exists in Plasmodium and there are no alternate pathways. Moreover, the region corresponding to RON2 peptide is conserved in all P. falciparum isolates for which sequences are available. The key residues in the AMA1 hydrophobic pocket that binds RON2 are also conserved and indicate a functional constraint governing this essential step in invasion since a short RON2 peptide (RON2L) corresponding to the binding region on AMA1 is sufficient to compete with the native RON2 protein and inhibits invasion (Tonkin et.al, 2011). Therefore, developing small molecule inhibitors of this interaction offers a promising target opening a new arena for anti-malarial therapeutics drug design.
# In collaboration with the Miller lab, a quantitative High Throughput Screen using the AlphScreen technology was developed using a recombinant his-tagged AMA1 and a biotinylated RON2 peptide. This fluorescent screen was assayed against the NIH Molecular Libraries Small Molecule Repository (MLSMR). Inhibition of this protein-protein interaction is the desired outcome of this assay. However, due the limitations of this AlphaScreen assay, a large number of artifacts were observed. An AlphaScreen counterscreen was run to identify the true inhibitors, triage compound activity, and weed out false positives.
# NIH Chemical Genomics Center [NCGC]
# NIH Molecular Libraries Probe Centers Network [MLPCN]
# Assay Submitter (PI): Louis Miller, National Institute of Allergy and Infectious Disease (NIAID)
# Two microliters of his-tagged AMA1 3D7 allele protein (final concentration 25 nM) was dispensed into a 1,536-well assay plate. Small molecules and positive control peptides were pin-transferred (23 nL or 46 nL) via Kalypsys pin-tool equipped with a 1,536-pin array, resulting in final compound and peptide concentration ranges of 91.5 nM - 57.2 µM, and 15.6 nM - 2.00 µM, respectively. Unlabeled RON2 peptide or R1 peptide ([…]) that specifically binds the 3D7 AMA1 was used as a positive control that inhibited the binding of RON2L to AMA1. After 15 minutes incubation, 1 uL of biotinylated RON2 peptide (final concentration 25 nM) or buffer were dispensed and the assay plate was incubated for an additional 30 minutes at room temperature and protected from light. This was followed by an addition of 1 uL mixture of donor and acceptor beads (10 ug/mL final concentrations for each). The plates were incubated for 30 min at room temperature and read using the EnVision(R) plate reader (PerkinElmer). Maximum inhibition response was normalized to the positive control signal while no inhibition response was normalized to the DMSO treated wells.
# Potency is the fitted concentration of half-maximal effect.
SMILES,"activity change, negative = inhibition [%]",Potency
Cc1c(C)c2c(OCC(=O)N[C@@H](C(=O)O)c3ccccc3)cc3c(c2oc1=O)CCC(C)(C)O3,-12.5,
OCC#CC[N+]1(CC#Cc2ccccc2)CCCC1,3.31,
COc1ccc(CNC(=O)c2ccc(NS(=O)(=O)c3ccc4[nH]c(=O)[nH]c4c3)cc2)cc1OC,-5.23,
COC(=O)Nc1ncc(CN2CCCCC2)s1,11.8,
CCOc1ccccc1-n1c(SCC(=O)NCc2ccco2)nnc1-c1ccncc1,-7.89,
CN(C)/C=C(/C(=O)c1ccc(F)cc1)S(=O)(=O)c1ccc(F)cc1,-2.22,
N#Cc1ccc(/C=C2\CCn3c2nc2cc(C(=O)O)ccc2c3=O)cc1,-7.09,
CCC1SC2=NCCN2C1(O)c1ccc(Cl)cc1 (centres undefined),-8.79,
CCOC(=O)N1CCN(C(=O)COCc2cc(-c3ccc4c(c3)OCO4)on2)CC1,5.8,
CCNC(=O)N1CCNC(=O)C1CC(=O)Nc1ccc(C(=O)OCC)cc1 (centres undefined),12.7,
COc1cc(Cl)c(C)cc1NC(=O)CSc1nnc(CN2CCCC2)o1,75.1,
CCCCN(C(=O)CSCc1ccc(C)cc1)c1c(N)n(Cc2ccccc2)c(=O)[nH]c1=O,-24.8,
O=C(Nc1ccc(CSc2ccccc2)cc1)c1ccc(CN2CCOCC2)cc1,-4.5,
CN(C)c1ccc(Nc2c3c4c(cccc4n(C)c2=O)C(=O)c2ccccc2-3)cc1,,4.47 µM (active)
Cc1cccc(CSc2nc3c(c(=O)n2C)SCC3)c1,-14.7,
O=C(O)c1ccc2c(=O)n3c(nc2c1)/C(=C/c1ccc(OC(F)F)cc1OC(F)F)CC3,,20 µM (active)
CC(=O)Nc1nc(C)c(Cc2ccccc2)c(=O)[nH]1,3.67,
COc1ccc(C(C#N)=C2C=CC(=NO)c3ccccc32)cc1,,12.6 µM (active)
COc1ccc(N2C(=O)/C(=C/c3ccco3)C(=O)NC2=S)cc1,,15.8 µM (active)
Nc1ccc2c(c1)C(=Cc1cccnc1)c1ccccc1-2,,20 µM (active)
COc1ccc(CN2C(=O)C(C)S/C2=N/N=C/c2ccco2)cc1 (centres undefined),-10.8,
CC1(C(=O)NCC2CCOCC2)Cc2c(-c3cccc(C(N)=O)c3)ccnc2O1 (centres undefined),-0.312,

SMILES,"activity change, negative = inhibition [%]",Potency
O=C1CC(=O)Nc2cc(S(=O)(=O)N3CCN(c4cccc(C(F)(F)F)c4)CC3)ccc2N1,-7.36,
CC1CCC(NC(=O)CN(C)S(=O)(=O)c2ccc3c(c2)c(=O)n(C)c(=O)n3C)CC1 (centres undefined),-5.96,
O=[N+]([O-])c1ccc(Sc2n[nH]c(-c3ccco3)n2)nc1,6.13,
COc1ccc(/C(N)=N/OC(=O)Oc2ccccc2)cc1,-11.4,
CCCCCOC(=O)C1=C(C)Nc2nnnn2C1c1ccc(OC)c(OC)c1OC (centres undefined),-11.7,
CC(C)(C)c1nnc(N/N=C/c2ccc(O)cc2)n(N)c1=O,46.9,
Cc1ccc(S(=O)(=O)N2CCCCC2)cc1NC(=O)CCNC(=O)c1ccccc1,2.37,
COc1ccc(C)cc1S(=O)(=O)Nc1cccc(Cl)c1Cl,,inactive
CC(=O)c1ccc(NC(=O)C(C)NCc2ccc(Cl)cc2)cc1 (centres undefined),0.354,
CSc1ccc(/C=N/N2CCN(Cc3ccccc3Cl)CC2)cc1,,14.1 µM (active)
NC(=S)Nc1c(Cl)cccc1Cl,-3.62,
CN(Cc1c(F)cccc1Cl)C(=O)COC(=O)Cn1cnc2ccccc2c1=O,10.2,
O=S(=O)(c1ccc(Br)cc1)c1nc(-c2ccccc2)oc1NCc1cccnc1,-2.21,
C#CCOCCOCCOCCNc1nc(N2CCN(C(=O)C([C@@H](C)CC)n3cc(C(N)COC(=O)C(F)(F)F)nn3)CC2)nc(N2CCN(C(=O)[C@H](Cc3ccc(O)cc3)n3cc(C(N)[C@H](C)CC)nn3)CC2)n1 (some centres undefined),13.4,
CC(C)NC(=S)NN=C1CCCCCCCCCCC1,25.2,
COc1ccc(-c2nc3c(s2)CCc2onc(-c4ccc(Br)cc4)c2-3)cc1,7.5,
CCCCC(=O)NNC(=S)NC(=O)C(c1ccccc1)c1ccccc1,45.2,
CC(C)(C)c1ccc(NC(=O)COC(=O)CCc2nc3ccccc3c(=O)[nH]2)cc1,-19.8,
Cc1cc(C)cc(NC(=O)N2CCC(NC(=O)c3ccc(F)cc3)CC2)c1,24.4,
CN(C)/C=C(/C(=O)c1ccc(Cl)c(Cl)c1)c1nnnn1-c1ccccc1,25.1,
O=c1ccc2c(-c3ccccc3S(=O)(=O)O)c3ccc(O)c(O)c3oc-2c1O,,5.01 µM (active)
COc1ccccc1/C=C/C=N/NC(=O)CN1CCN(Cc2ccccc2)CC1,2.67,

SMILES,"activity change, negative = inhibition [%]",Potency
O=C(NC(=O)c1ccc(Cl)c(Cl)c1)OC1CCS(=O)(=O)C1 (centres undefined),0.692,
CCOc1cc(C(=O)N(Cc2ccccc2)c2ccc(C)cc2)ccc1OCC(=O)N1CCOCC1,6.38,
Cc1ccc(-c2nnn(CC(=O)N(CCO)C(C(=O)NC(C)(C)C)c3ccncc3)n2)cc1 (centres undefined),-5.68,
Cc1ccc(C(C(=O)NC2CCCCC2)N(C(=O)c2csnn2)C2CC2)o1 (centres undefined),-4.5,
CC(C)NC(=O)Nc1ccc2c(c1)C(=O)N([C@H](C)CO)C[C@H](C)[C@@H](CN(C)Cc1ccc(C(F)(F)F)cc1)OCCCC[C@@H](C)O2,12.3,
O=C(COC(=O)CNS(=O)(=O)c1ccccc1)NC12CC3CC(CC(C3)C1)C2,-5.62,
Cc1cc(O)c(C(=O)/C=C/c2c(F)c(F)c(F)c(F)c2F)c(=O)o1,61.5,
O=C(CC[C@H]1O[C@@H](n2ccc(=O)[nH]c2=O)[C@H](O)[C@@H]1O)N[C@H](Cc1ccccc1)C(=O)NCCCN1CCCC1=O,0,
CN1OC[C@@H]2CN(S(=O)(=O)c3cccc(C(F)(F)F)c3)[C@H](c3ccc(-c4cc5ccccc5o4)cc3)C[C@@H]21,6.6,
COc1ccc(C(CNC(=O)c2ccc(OCc3cscn3)cc2)N2CCCC2)cc1 (centres undefined),-4.79,
CC1=C(C(=O)Nc2ccccc2)C(c2cccs2)C(C#N)=C(SCC#N)N1 (centres undefined),59.5,
Cc1ccc(/C=C2\CCn3c2nc2cc(C(=O)O)ccc2c3=O)c(C)c1,5.89,
Cc1noc(C)c1S(=O)(=O)N(C)Cc1ccccc1,3.84,
CC1(C)C(c2ccccc2)=NC(c2cccnc2)=[N+]1[O-],-0.104,
CCc1ccc(C2C(C#N)=C(N)N(N3CCOCC3)C3=C2C(=O)CC(C)(C)C3)s1 (centres undefined),-9.12,
CCOC(=O)CC(SP1(=S)OCC2(CCCCO2)C(C2CCCCO2)O1)C(=O)OCC (centres undefined),11.3,
O=C1/C(=C\c2cccnc2)CN(Cc2ccccc2)C/C1=C\c1cccnc1,-12.8,
CCn1c(SCC(=O)NC2=NCCS2)nnc1C(C)NC(=O)c1ccccc1F (centres undefined),6.74,
Cc1ccc(N(C(=O)Cc2cccs2)C(C(=O)NCC2CCCO2)c2ccncc2)cc1 (centres undefined),8.2,
COCCNC(=O)Nc1ccc2nc(-c3ccco3)c(-c3ccco3)nc2c1,,7.08 µM (active)
